Screening results as filed in PubChem.
In the library only some 3.3% were active in any assay of this set; here they are far more common.
UBC9 SUMO inh: inhibitors of in vitro SUMOylation cascade, primary screen, biochemical, HTRF, uHTS. SUMO-conjugating enzyme UBC9 (Homo sapiens), P63279. 290,000 tested, 0.36% active. AID 2006, 2009. HTRF SUMOylation assay, SAE1/SAE2 + UBC9. inhibition, % at 35 µM; in the data active = inhibition above about 50%, passing the limit was not always enough; inconclusive = no clear call, values can overlap the other calls
Target sequence (P63279 whole entry, looked up): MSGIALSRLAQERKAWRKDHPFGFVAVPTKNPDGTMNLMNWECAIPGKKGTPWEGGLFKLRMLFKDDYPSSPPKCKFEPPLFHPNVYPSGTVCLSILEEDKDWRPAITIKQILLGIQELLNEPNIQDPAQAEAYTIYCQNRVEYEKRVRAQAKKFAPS
HGIII-sPLA2 inh: human group III sPLA2 inhibitors, primary screen, biochemical, QFRET, BODIPY PC-A2 liposome substrate. Group 3 secretory phospholipase A2 (Homo sapiens), Q9NZ20. QFRET BODIPY PC-A2 liposome hydrolysis, fluorescence. inhibition, % at 12.2 µM. 370,000 tested, 0.56% active. AID 743126, 2013;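 active = inhibition above mean plus 3 SD of compounds lying within the high and low control bounds, cut at about 19% in these data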;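 note: 0% = median of test compound wells and 100% = no enzyme DMSO wells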
GRIN3A LBD mod: binders of NR3A ligand-binding domain, primary screen, biophysical, differential scanning fluorimetry, uHTS; NR3A LBD differential scanning fluorimetry, Tm shift; 0% = protein alone, 100% = glycine-bound protein; Tm shift relative to glycine control, % at 25 µM; 340,000 tested, 2.5% active; AID 1259313, 2017;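 active = melting temperature shift of at least 10% of the positive control shift, at one fixed dose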
UBC13 polyUb: UBC13 polyubiquitin chain formation inhibitors, primary screen, biochemical, TR-FRET, uHTS | inhibition, % at 20 µM | 330,000 tested, 0.47% active | Ubiquitin-conjugating enzyme E2 N (Homo sapiens), P61088; in the data active = inhibition above about 45%, passing the limit was not always enough; inconclusive = no clear call, values can overlap the other calls
Target sequence (P61088 whole entry, looked up): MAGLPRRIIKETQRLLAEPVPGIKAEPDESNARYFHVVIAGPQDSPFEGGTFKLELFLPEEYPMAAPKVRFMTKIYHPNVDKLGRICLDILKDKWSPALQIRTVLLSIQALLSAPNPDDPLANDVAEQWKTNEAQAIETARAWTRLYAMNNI
The depositor's hits bear a star; u = inconclusive; x = not tested or not shown.

SMILES | UBC9 SUMO inh | HGIII-sPLA2 inh | GRIN3A LBD mod | UBC13 polyUb
CCc1ccc(O)c(-c2cc(C(=O)Nc3cccnc3)[nH]n2)c1 | -6 | -27 | 20* | 18
Cc1ccc([N+](=O)[O-])cc1S(=O)(=O)Nc1cccc(S(=O)(=O)Nc2ccccc2C(=O)O)c1 | x | -40 | 6 | 12
COc1ccc(Oc2c(Cl)cnn(CC(=O)C(c3ccccc3)c3ccccc3)c2=O)cc1 | x | -4 | x | x
CC1CCCC(NC(=O)COC(=O)c2ccccc2Sc2ccccc2C#N)C1C (configuration not stated) | -4 | -4 | 16* | -5
CC(=O)Nc1ccc(NC(=O)c2ccc(NS(=O)(=O)c3cc(C(C)(C)C)ccc3C)cc2)cc1 | 44 | -8 | 17* | 3
CCOC(=O)[C@@]12CCCC=C1N(CCc1ccc(Cl)cc1)C(=O)[C@H]2CC(=O)NCc1ccc(C)o1 | x | -17 | x | x
CCCCCOC(=O)C1C(c2ccccc2)C(C(=O)O)C1c1ccccc1 (configuration not stated) | 9 | -13 | 10* | 0
Nc1ccccc1-c1ccccc1N | 14 | 7 | 0 | 5
O=C(c1cccc(F)c1F)N(Cc1ccccn1)CC1CCCO1 (configuration not stated) | x | 0 | x | x
Cc1cc(C)c2nc(C)cc(N/N=C/c3ccc(O)cc3)c2c1 | 8 | -21 | 5 | u
COc1ccc(/C=C/C(=O)NCC(=O)N/N=C(/C)c2ccco2)cc1 | -5 | 1 | 14* | -12
CCC(=C(c1ccc(O)cc1)c1ccc(OCCN(C)C)cc1)c1ccccc1 | x | -1 | x | x
O=c1c2ccccc2nc(/C=C/c2c[nH]c3ccccc23)n1-c1ccc([N+](=O)[O-])cc1 | -6 | 0 | 26* | -11
O=C(COc1ncnc2c(Cl)cc(Cl)cc12)Nc1cc([N+](=O)[O-])ccc1Cl | 4 | -3 | 14* | -6
CCOc1ccc2nc3ccc4[nH]onc4c3c2c1 | x | -29 | 31* | 0
CCCOc1ccc(-c2cc(C(=O)NCC3CCCO3)c3ccccc3n2)cc1 (configuration not stated) | 26 | 8 | -3 | 14
CC(O)CNc1nc2c(c(=O)n(Cc3cccc(Cl)c3)c(=O)n2C)n1C (configuration not stated) | 0 | 2 | 0 | 2
O=C1/C(=C\c2ccc(O)c(O)c2)C(c2ccccc2)=NN1c1ccccc1 | 27 | 3 | 12* | x
COc1ccc2c(c1)CCCN2C(=O)C1CCCN(S(=O)(=O)c2cc(OC)ccc2OC)C1 (configuration not stated) | x | -1 | x | x
COC(=O)[C@@]12CCCCC3=C1N(CCC3)C(=O)[C@H]2CC(=O)NCc1ccccc1 | x | -1 | x | x
CN(CCO)c1nc(N)c2c(N)nc3c(c2c1C#N)CC(=O)N3C1CCCC1 | 101* | x | x | -48
O=C(Cc1ccccc1)N1CCC(Oc2cccnc2)CC1 | x | 2 | x | x
O=C(OCC#CCSc1nnc(-c2cccc3ccccc23)o1)c1ccc(OC(F)F)cc1 | x | 11 | x | x
NC(=O)[C@@H]1CCCCNc2c(F)cc([N+](=O)[O-])cc2C(=O)N[C@@H](CCCN=C(N)N)C(=O)NCC(=O)N1 | 13 | 4 | -3 | 24
Cc1cc(C)c(O)c(-c2cc(C(=O)Nc3cccnc3)[nH]n2)c1 | 3 | -15 | 7 | -8
SMILES | UBC9 SUMO inh | HGIII-sPLA2 inh | GRIN3A LBD mod | UBC13 polyUb
O=C1CCC(C(=O)Nc2cccc(S(=O)(=O)Nc3ccccc3F)c2)=NN1 | x | -6 | 13* | 9
Cc1ncsc1C(=O)Nc1cccc(C(F)(F)F)c1 | 20 | 7 | 27* | 2
CC/C(=N\NC(=O)c1nnn(-c2nonc2N)c1CN(C)c1ccccc1)c1ccccc1 | -2 | -5 | 242* | -6
CC(NC(=O)c1ccccc1Cl)C(=O)OCc1cn2cc(Cl)ccc2n1 (configuration not stated) | x | 8 | 3 | -3
NC(=O)N/N=C/c1ccc2cccc(OCc3ccccc3)c2n1 | 58* | -2 | -1 | 12
Oc1ccc(-c2[nH]ncc2-c2cnn(-c3ccccc3)c2)c(O)c1 | 7 | -10 | -1 | 19
CCCCNS(=O)(=O)c1ccc2nc(SCC(=O)Nc3sccc3C#N)[nH]c2c1 | -16 | -49 | 14* | 20
N=C1S/C(=C\c2ccc(O)cc2)C(=O)N1c1ccc(F)cc1 | x | x | 22* | 8
COC(=O)[C@]1(Cc2ccccc2)N[C@H](CN(C)S(=O)(=O)c2ccc(C(C)(C)C)cc2)[C@@H]2C(=O)N(C)C(=O)[C@@H]21 | x | 13 | 15* | -9
CCCCOc1ccc(CSc2nnc(C)n2N)cc1[N+](=O)[O-] | -6 | 7 | -1 | 5
Nc1cc(=O)[nH]c(SCC(=O)Nc2cc(S(=O)(=O)N3CCCCCC3)ccc2Cl)n1 | x | 9 | -2 | -3
O=C(Nc1ccccc1C(F)(F)F)OCCCN1CCC2(CCC(c3ccccc3)CC2)C1=O (configuration not stated) | x | -12 | x | x
Cc1ccc(NC(=O)c2cccc(NC(=O)/C=C/c3ccco3)c2)cc1C | 6 | -5 | 15* | 0
CCCCCNC(=O)C1CC=CCC1C(=O)O (configuration not stated) | 3 | 4 | 12* | -7
COc1ccc(NC(=O)c2cccs2)cc1OC | -2 | 4 | -2 | 5
O=[N+]([O-])c1nc2ccccc2[nH]1 | x | 12 | -2 | x
Fc1ccc2[nH]c3c(c2c1)CN(C(=S)NCc1ccccc1)CC3 | -8 | -4 | 29* | 9
Cc1cccc(NC(=S)N/N=C2/CCCCc3ccccc32)c1 | -60 | 16 | -3 | -6
COc1ccc(NC(=O)c2cc(-c3ccccc3O)n[nH]2)cc1Cl | 37 | -6 | 26* | -9
C/C(=N/NC(=O)CSc1nnc(SCc2ccc(C)cc2)s1)c1cccc(O)c1 | x | 0 | x | x
C=CCc1cccc(CNc2nc3ccccc3n2C(C)C)c1O | -22 | -2 | 11* | 16
CC(C)C[C@@H](CN1CCCC1CN1C(=S)NC[C@@H]1Cc1ccc(O)cc1)N1C[C@H](Cc2ccccc2)N(CC2CCCCCC2)C1=S (some centres not stated) | x | -20 | 12* | x
Cc1ccc(NC(=O)c2cc(S(=O)(=O)NCCc3ccccc3)ccc2F)cc1Cl | -28 | -28 | 24* | 11
Cc1cc(O)c(-c2cc(C(=O)NCCc3ccc(S(N)(=O)=O)cc3)[nH]n2)cc1C | 6 | -30 | 22* | 15
CC(=O)N1CCN(C(=O)CSc2cc(C)c(Br)cc2C)CC1 | -2 | 7 | 2 | -2
O=C(N/N=C/c1cc(Br)c(O)c(Br)c1)c1cc2c(ccc3ccccc32)o1 | 32 | -6 | 7 | -6
COc1ccc(CC(=O)Nc2cccc(Cl)c2C)cc1S(=O)(=O)N1CCOCC1 | x | 2 | 1 | -5
